Results: PubChem BioAssay (Tox21)
Results filed as inconclusive are left out. Active and inactive are the calls of the source. Unless noted, calls come from the whole dose curve; as a rule, active = well fitted curve in the direction sought with a large enough effect in the repeat runs; inconclusive = weak or mixed curves; inactive = no such curve, though single readings can be large; an effect the other way counts as inactive or inconclusive.

Key:
[1] = qHTS assay to identify aromatase inhibitors - cell viability counter screen (AID 743084);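 note: cells stimulated with testosterone during compound exposure; nearly all actives have a fitted effect of over 55% in size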
[2] = target: Aryl hydrocarbon receptor (Homo sapiens) (UniProt P35869); test: qHTS assay to identify small molecule that activate the aryl hydrocarbon receptor (AhR) signaling pathway (AID 743085);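 note: HG2L7.5c1 human HepG2 liver cells with stably integrated DRE-driven firefly reporter; series mostly up to about 70 µM; nearly all actives have a fitted effect of over 15% in size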
Summary of the method: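 Stably transfected human liver carcinoma cells (HG2L7.5c1; 20 DRE-firefly luciferase) were incubated 5 h, dosed, and kept 24 h at 37C. Agonism was scored from increased luciferase luminescence.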

[3] = qHTS assay to identify small molecule that activate the aryl hydrocarbon receptor (AhR) signaling pathway - cell viability counter screen (AID 743086);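 note: HepG2 liver cells carrying the AhR DRE luciferase reporter; series mostly up to about 70 µM; nearly all actives have a fitted effect of over 45% in size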
Summary of the method: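 HepG2-AhR-luc (HG2L7.5c1) cells, 4000/well, treated 24 h at 37 C with compound; viability measured as CellTiter-Fluor fluorescence after 30 min in the same wells as the luciferase read.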

[4] = target: Peroxisome proliferator-activated receptor gamma (Homo sapiens) (UniProt P37231); test: qHTS assay to identify small molecule agonists of the peroxisome proliferator-activated receptor gamma (PPARg) signaling pathway (AID 743094; active = well fitted activation curve with a large enough effect in the signal ratio in the repeat runs, not every such curve was filed as active; the % refers to the signal ratio)
Summary of the method: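 Cells from the PPARg UAS-bla HEK293H line are plated and incubated 5 h at 37C. Compounds in DMSO are pinned in and left 17 h at 37C. LiveBLAzer B/G substrate is then added for 1 h at room temperature before fluorescence is measured.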

[5] = target: Peroxisome proliferator-activated receptor gamma (Homo sapiens) (UniProt P37231); test: qHTS assay to identify small molecule antagonists of the peroxisome proliferator-activated receptor gamma (PPARg) signaling pathway (AID 743191; calls by dose curve; note: series mostly up to about 63 µM; nearly all actives have a fitted effect of over 30% in size)
Summary of the method: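 GeneBLAzer PPARg UAS-bla HEK293H cells, 5 h post-plating, exposed to compounds 17 h at 37C. LiveBLAzer B/G FRET substrate added for 1 h at room temperature; beta-lactamase reporter read by fluorescence intensity.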

[6] = qHTS assay to identify small molecule antagonists of the peroxisome proliferator-activated receptor gamma (PPARg) signaling pathway - cell viability counter screen (AID 743194); note: nearly all actives have a fitted effect of over 55% in size
Summary of the method: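 Cytotoxicity counter screen in PPARg-bla HEK293H cells, same wells as reporter assay. Compounds plus 50 nM rosiglitazone (final) for 17 h at 37 C, then viability read by CellTiter-Glo luminescence.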

[7] = qHTS assay for small molecule agonists of the antioxidant response element (ARE) signaling pathway (AID 743202; active = well fitted activation curve with a large enough effect in the signal ratio in the repeat runs, not every such curve was filed as active; the % refers to the signal ratio)
Summary of the method: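 HepG2 ARE-bla reporter line, 2,000 cells/well; 5 h preincubation 37 C/5% CO2; compound (DMSO) 16 h 37 C; B/G FRET substrate 2 h RT; fluorescence intensity.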

[8] = qHTS assay for small molecule agonists of the antioxidant response element (ARE) signaling pathway - cell viability counter screen (AID 743203; calls by dose curve; note: nearly all actives have a fitted effect of over 55% in size)
Summary of the method: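 Cytotoxicity was tested in parallel with the ARE reporter screen. ARE-bla HepG2 cells were exposed to compounds for 16 hrs, and viability was taken from CellTiter-Glo luminescence.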

[9] = qHTS assay for small molecule activators of the heat shock response signaling pathway - cell viability counter screen (AID 743209); note: nearly all actives have a fitted effect of over 50% in size
Summary of the method: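 Cytotoxicity counter screen run in parallel with the HSE beta-lactamase reporter, using the same wells. HeLa HSE-bla cells received compound for 5 h at 37 C; ATP-based CellTiter-Glo luminescence was measured after 30 min at room temperature.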

[10] = qHTS assay for small molecule activators of the heat shock response signaling pathway (AID 743210; active = well fitted activation curve with a large enough effect in the signal ratio in the repeat runs, with a control signal flat, not every such curve was filed as active; the % refers to the signal ratio;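 note: HeLa cells with beta-lactamase reporter driven by heat shock elements; series mostly up to about 63 µM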)
Summary of the method: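 Beta-lactamase reporter read-out: FRET substrate fluorescence after 2.5 h at RT, following 5 h compound treatment at 37 C of HeLa cells carrying HSE-driven bla reporter; quantitative HTS format.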

[11] = qHTS assay to identify small molecule agonists of the peroxisome proliferator-activated receptor delta (PPARd) signaling pathway - cell viability counter screen (AID 743211); note: nearly all actives have a fitted effect of over 55% in size
Summary of the method: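 In the same wells used for beta-lactamase reporter measurement, cytotoxicity is scored by CellTiter-Glo. HEK293H PPARd-bla cells receive compound for 17 h at 37C following a 5 h settling period.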

[12] = qHTS assay to identify small molecule agonists of the farnesoid-X-receptor (FXR) signaling pathway - cell viability counter screen (AID 743218); note: nearly all actives have a fitted effect of over 45% in size
Summary of the method: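 Cells were seeded, left 5 h at 37 C and 5% CO2, then dosed with compound in DMSO for 16 h. After the beta-lactamase FRET read, CellTiter-Glo was added and luminescence measured 30 min later.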

[13] = qHTS assay to identify small molecule antagonists of the farnesoid-X-receptor (FXR) signaling pathway - cell viability counter screen (AID 743221; active = well fitted cell-killing curve with a large enough effect in the repeat runs, not every such curve was filed as active; note: nearly all actives have a fitted effect of over 50% in size)
Summary of the method: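 Here viability was scored by luminescence after CellTiter-Glo addition to wells already read for beta-lactamase. Prior treatment: compound plus CDCA (50 uM final), 16 h, 37 C, HEK 293T FXR-bla cells.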

[14] = target: Peroxisome proliferator-activated receptor delta (Homo sapiens) (UniProt Q03181); test: qHTS assay to identify small molecule agonists of the peroxisome proliferator-activated receptor delta (PPARd) signaling pathway (AID 743212; calls by dose curve)
Summary of the method: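 Read-out: beta-lactamase FRET fluorescence after 2 h room-temperature incubation with LiveBLAzer B/G substrate. Cells were HEK293H carrying a UAS-bla reporter for PPARd, treated at 37 C with DMSO-dissolved compounds.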

[15] = qHTS assay to identify small molecule antagonists of the peroxisome proliferator-activated receptor delta (PPARd) signaling pathway - cell viability counter screen (AID 743213); note: nearly all actives have a fitted effect of over 50% in size
Summary of the method: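 Viability counter-screen, qHTS format: PPARd-bla HEK293H, L165041 300 nM final, 17 h compound exposure at 37 C, CellTiter-Glo luminescence after 30 min RT.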

[16] = target: Peroxisome proliferator-activated receptor delta (Homo sapiens) (UniProt Q03181); test: qHTS assay to identify small molecule antagonists of the peroxisome proliferator-activated receptor delta (PPARd) signaling pathway (AID 743215; active = well fitted inhibition curve with a large enough effect in the signal ratio in the repeat runs, not every such curve was filed as active; the % refers to the signal ratio;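 note: cells stimulated with agonist L165041 at 300 nM final during compound exposure; series mostly up to about 62 µM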)
Summary of the method: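 Cells: HEK293H with a UAS-driven beta-lactamase reporter responsive to PPARd. Compounds were co-added with L165041 (300 nM, final) and incubated 17 h at 37 C before a 2 h room-temperature FRET substrate step and fluorescence reading.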

[17] = target: Bile acid receptor (Homo sapiens) (UniProt Q96RI1); test: qHTS assay to identify small molecule antagonists of the farnesoid-X-receptor (FXR) signaling pathway (AID 743217; active = well fitted inhibition curve with a large enough effect in the signal ratio in the repeat runs, not every such curve was filed as active; the % refers to the signal ratio)
Summary of the method: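 Cells carrying a UAS-driven beta-lactamase reporter (GeneBLAzer FXR-UAS-bla HEK 293T) were plated and rested 5 h at 37 °C. Compounds in DMSO were added alongside chenodeoxycholic acid agonist at 50 uM final and left 16 h at 37 °C before FRET substrate readout.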

[18] = target: Vitamin D3 receptor (Homo sapiens) (UniProt P11473); test: qHTS assay to identify small molecule agonists of the vitamin D receptor (VDR) signaling pathway (AID 743222; calls by dose curve)
Summary of the method: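 Cells carrying a VDR-driven beta-lactamase reporter are seeded at 2,000 per well and rested 4 h. Compounds in DMSO are added for 16 h at 37C, and FRET substrate fluorescence is measured after 2 h at room temperature.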

[19] = target: Vitamin D3 receptor (Homo sapiens) (UniProt P11473); test: qHTS assay to identify small molecule antagonists of the vitamin D receptor (VDR) signaling pathway (AID 743223; active = well fitted inhibition curve with a large enough effect in the signal ratio in the repeat runs, not every such curve was filed as active; the % refers to the signal ratio)
Summary of the method: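 Inhibition of agonist-driven VDR signalling is scored in VDR-bla cells: 3 nM final 1alpha,25-dihydroxyvitamin D3 plus compound, 16 h at 37C, then beta-lactamase detection by FRET substrate fluorescence after 2 h.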

[20] = target: Bile acid receptor (Homo sapiens) (UniProt Q96RI1); test: qHTS assay to identify small molecule agonists of the farnesoid-X-receptor (FXR) signaling pathway (AID 743220; active = well fitted activation curve with a large enough effect in the signal ratio in the repeat runs, not every such curve was filed as active; the % refers to the signal ratio)
Summary of the method: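 FXR-UAS-bla HEK 293T cells carrying a UAS-driven beta-lactamase reporter were plated for 5 h at 37C/5% CO2, then exposed to DMSO-dissolved Tox21 10K compounds for 16 h at 37C. A LiveBLAzer B/G FRET substrate was loaded for 2 h at room temperature before fluorescence reading.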

Measured: Potency

Vitamin D3 receptor (Homo sapiens), sequence (P11473 whole entry, looked up): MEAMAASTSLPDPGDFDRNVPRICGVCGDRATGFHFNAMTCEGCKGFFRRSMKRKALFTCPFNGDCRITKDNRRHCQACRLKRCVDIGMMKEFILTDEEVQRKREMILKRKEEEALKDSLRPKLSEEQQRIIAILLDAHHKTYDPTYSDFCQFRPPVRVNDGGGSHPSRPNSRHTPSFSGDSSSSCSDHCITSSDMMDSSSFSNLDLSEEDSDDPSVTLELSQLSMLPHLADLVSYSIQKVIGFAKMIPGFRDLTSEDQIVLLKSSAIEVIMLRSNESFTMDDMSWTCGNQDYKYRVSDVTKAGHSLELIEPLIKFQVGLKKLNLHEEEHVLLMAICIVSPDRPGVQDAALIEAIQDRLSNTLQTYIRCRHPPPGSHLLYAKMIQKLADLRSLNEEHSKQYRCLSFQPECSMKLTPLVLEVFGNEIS
Aryl hydrocarbon receptor (Homo sapiens), sequence (P35869 whole entry, looked up): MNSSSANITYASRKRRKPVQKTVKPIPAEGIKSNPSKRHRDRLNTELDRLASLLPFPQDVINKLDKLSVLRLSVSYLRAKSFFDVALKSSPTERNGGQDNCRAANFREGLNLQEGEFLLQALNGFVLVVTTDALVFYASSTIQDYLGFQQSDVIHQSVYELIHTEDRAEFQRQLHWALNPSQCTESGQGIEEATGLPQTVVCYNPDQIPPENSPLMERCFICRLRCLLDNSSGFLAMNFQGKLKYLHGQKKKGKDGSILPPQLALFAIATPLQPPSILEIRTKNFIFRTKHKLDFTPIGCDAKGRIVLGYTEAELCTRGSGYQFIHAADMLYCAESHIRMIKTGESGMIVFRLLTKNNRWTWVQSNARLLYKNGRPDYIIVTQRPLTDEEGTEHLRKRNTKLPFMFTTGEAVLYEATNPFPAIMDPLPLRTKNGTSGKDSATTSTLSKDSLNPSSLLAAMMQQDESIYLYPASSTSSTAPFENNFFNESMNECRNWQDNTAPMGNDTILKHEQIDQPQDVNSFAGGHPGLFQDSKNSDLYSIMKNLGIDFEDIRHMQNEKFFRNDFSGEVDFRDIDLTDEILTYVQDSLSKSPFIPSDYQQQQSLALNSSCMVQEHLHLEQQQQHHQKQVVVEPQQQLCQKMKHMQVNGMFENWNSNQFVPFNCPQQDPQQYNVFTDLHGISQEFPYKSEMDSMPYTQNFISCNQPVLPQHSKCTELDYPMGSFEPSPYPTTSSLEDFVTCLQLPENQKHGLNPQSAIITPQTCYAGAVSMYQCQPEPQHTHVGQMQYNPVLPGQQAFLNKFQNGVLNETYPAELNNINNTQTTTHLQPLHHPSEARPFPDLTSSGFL
Bile acid receptor (Homo sapiens), sequence (Q96RI1 whole entry, looked up): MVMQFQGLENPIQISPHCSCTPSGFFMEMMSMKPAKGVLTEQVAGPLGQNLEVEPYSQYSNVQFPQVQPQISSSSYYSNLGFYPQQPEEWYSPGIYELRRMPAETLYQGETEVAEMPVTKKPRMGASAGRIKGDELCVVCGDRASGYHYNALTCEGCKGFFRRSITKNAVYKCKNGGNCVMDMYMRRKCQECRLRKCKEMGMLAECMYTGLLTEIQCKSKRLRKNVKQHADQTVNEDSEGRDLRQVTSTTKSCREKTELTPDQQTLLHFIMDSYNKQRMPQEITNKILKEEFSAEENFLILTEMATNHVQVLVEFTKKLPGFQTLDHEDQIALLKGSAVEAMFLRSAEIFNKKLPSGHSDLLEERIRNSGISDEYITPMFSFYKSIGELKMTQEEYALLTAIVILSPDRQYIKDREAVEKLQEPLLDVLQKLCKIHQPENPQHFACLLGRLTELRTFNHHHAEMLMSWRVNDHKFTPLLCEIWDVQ
Peroxisome proliferator-activated receptor gamma (Homo sapiens), sequence (P37231 whole entry, looked up): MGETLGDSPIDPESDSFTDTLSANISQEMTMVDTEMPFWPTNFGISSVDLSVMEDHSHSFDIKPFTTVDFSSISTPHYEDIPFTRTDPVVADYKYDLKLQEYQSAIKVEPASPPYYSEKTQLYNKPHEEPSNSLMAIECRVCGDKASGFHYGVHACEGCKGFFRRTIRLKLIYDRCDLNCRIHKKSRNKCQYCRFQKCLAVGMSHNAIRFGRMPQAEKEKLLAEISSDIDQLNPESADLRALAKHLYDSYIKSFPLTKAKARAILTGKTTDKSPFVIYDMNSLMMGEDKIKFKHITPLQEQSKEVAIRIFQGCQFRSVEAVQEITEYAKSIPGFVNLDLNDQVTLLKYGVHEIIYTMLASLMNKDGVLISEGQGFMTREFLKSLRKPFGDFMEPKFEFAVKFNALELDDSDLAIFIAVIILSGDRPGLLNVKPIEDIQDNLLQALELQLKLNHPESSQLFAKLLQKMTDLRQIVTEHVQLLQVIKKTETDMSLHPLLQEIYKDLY
Peroxisome proliferator-activated receptor delta (Homo sapiens), sequence (Q03181 whole entry, looked up): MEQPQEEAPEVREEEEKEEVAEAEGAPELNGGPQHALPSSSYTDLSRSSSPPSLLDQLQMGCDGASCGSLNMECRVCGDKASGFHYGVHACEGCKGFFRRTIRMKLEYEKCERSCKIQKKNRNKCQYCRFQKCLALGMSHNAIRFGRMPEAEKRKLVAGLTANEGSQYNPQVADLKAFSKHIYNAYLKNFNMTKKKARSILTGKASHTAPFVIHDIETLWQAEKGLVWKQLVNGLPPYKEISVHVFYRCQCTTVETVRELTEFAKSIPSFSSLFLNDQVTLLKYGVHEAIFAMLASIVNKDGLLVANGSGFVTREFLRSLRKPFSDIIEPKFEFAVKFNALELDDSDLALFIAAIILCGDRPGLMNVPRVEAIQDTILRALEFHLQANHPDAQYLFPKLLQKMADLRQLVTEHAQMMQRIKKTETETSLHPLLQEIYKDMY

CC(CO)c1ccccc1 (stereo unspecified)
not listed: [14] | [15] | [16] | [17] | [18] | [19] | [20]
inactive: all other assays above

NCCS
not listed: [20]
inactive: all other assays above

C[C@H](CCC(=O)O)[C@H]1CC[C@H]2[C@@H]3C(=O)C[C@@H]4CC(=O)CC[C@]4(C)[C@H]3CC(=O)[C@]12C
not listed: [17] | [20]
inactive: all other assays above

CCc1ccc(C=O)cc1
not listed: [17] | [20]
inactive: all other assays above

Cc1ccccc1OCC(O)CO (stereo unspecified)
not listed: [17] | [18] | [20]
inactive: all other assays above

CC(=O)CCCCn1c(=O)c2c(ncn2C)n(C)c1=O
not listed: [8] | [13] | [17] | [18] | [19] | [20]
inactive: all other assays above

CC/C=C\CC1=C(C)CCC1=O
not listed: [7] | [14] | [16] | [17] | [20]
inactive: all other assays above

COP(=O)(OC)OC(c1ccc(Cl)cc1)P(=O)(OC)OC (stereo unspecified)
not listed: [10] | [17] | [20]
inactive: all other assays above

CC(=O)Nc1ccc(S(=O)(=O)Nc2ccc([N+](=O)[O-])cc2)cc1
not listed: [7] | [8] | [10] | [16] | [17] | [20]
inactive: all other assays above

CC(=O)N[C@@H](CCC(=O)O)C(=O)O
not listed: [7] | [14] | [15] | [16] | [17] | [18] | [19] | [20]
inactive: all other assays above

Nc1ncnc(Nc2ccccc2)n1
not listed: [7] | [11] | [17] | [20]
inactive: all other assays above

CCOC(=O)/C=C/c1ccccc1
not listed: [7] | [10] | [14] | [17] | [20]
inactive: all other assays above

C=C(C)C(=O)OCC(C)(C)COC(=O)C(=C)C
not listed: [8] | [11] | [17] | [18] | [19] | [20]
inactive: all other assays above

CCCCCOC(=O)CCC
not listed: [7] | [11] | [17] | [18] | [19] | [20]
inactive: all other assays above

COC(=O)CCCCCCCC(=O)OC
not listed: [7] | [10] | [11] | [13] | [14] | [16] | [17] | [20]
inactive: all other assays above

CCN1CCc2nc(N)oc2CC1
not listed: [8] | [9] | [11] | [15] | [17] | [18] | [19]
inactive: all other assays above

CCN(C)C(=O)Oc1cccc([C@H](C)N(C)C)c1
not listed: [8] | [14] | [17] | [18] | [19]
inactive: all other assays above

C=Cc1ccccn1
not listed: [11] | [13] | [15] | [17] | [20]
inactive: all other assays above
